Measured values reported in PubChem BioAssay AID652039 (The Scripps Research Institute Molecular Screening Center, 2013).
Screen size: about 370,000 compounds; about 3,300 (0.89%) were called active.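 How the source made its calls: active means activation above the mean of all tested compounds plus 3 SD, computed per campaign excluding outliers beyond control limits (cut at about 13% in these data); inactive means the rest.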 The list comes from a sample in which actives are over-represented; it also holds similar structures and randomly drawn compounds.

target: Kallikrein-7 (Homo sapiens) (UniProt P49862); assay: proKLK7 zymogen activators, primary screen, biochemical, fluorescence intensity (AID 652039); settings: purified proKLK7, EDANS-DABCYL substrate fluorescence; at 7 µM; active compounds read high; 100% is mature enzyme control, 0% vehicle
Sequence (P49862 whole entry, looked up): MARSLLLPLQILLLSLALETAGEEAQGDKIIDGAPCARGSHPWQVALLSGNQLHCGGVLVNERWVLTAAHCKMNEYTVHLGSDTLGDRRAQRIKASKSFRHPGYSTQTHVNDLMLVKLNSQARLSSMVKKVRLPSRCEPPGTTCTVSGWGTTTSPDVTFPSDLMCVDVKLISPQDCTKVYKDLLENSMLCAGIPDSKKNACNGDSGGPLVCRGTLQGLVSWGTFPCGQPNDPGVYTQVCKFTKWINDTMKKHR

Row | SMILES | activation
1 | CCCOc1ccc(Oc2c(Cl)cnn(Cc3cccc4ccccc34)c2=O)cc1 | 0.98% (inactive)
2 | Cn1c(=O)c2cc(NC(=O)NCCc3cccs3)ccc2n1Cc1cccc(C(F)(F)F)c1 | -1.5% (inactive)
3 | Cc1cc(NS(=O)(=O)c2ccc(NC(=O)CSc3nnc(-c4ccc(C(C)(C)C)cc4)n3Cc3ccco3)cc2)nc(C)n1 | 0.49% (inactive)
4 | COC(=O)C[C@@H]1CC[C@@H]2[C@@H](COc3ccc(NC(=O)Nc4ccc(F)c(F)c4)cc3C(=O)N2C)O1 | 0.06% (inactive)
5 | CC1CCN(C(=O)Cn2cc(C(=O)c3ccco3)c3ccccc32)CC1 | 0.78% (inactive)
6 | CCN1CCN(C(=O)c2cc3cc4ccc(OC)cc4nc3s2)CC1 | 68.7% (active)
7 | COC(=O)c1ccccc1-n1cc(COC(=O)NCCc2ccccc2)nn1 | -0.71% (inactive)
8 | CC(OC(=O)c1ccccc1NCCO)C(=O)Nc1ccnn1C(C)C (stereo not given) | 32.9% (active)
9 | C=CCn1c(N)c(S(=O)(=O)c2cccs2)c2nc3ccccc3nc21 | 26.2% (active)
10 | CC1CCCN(C(=O)c2cc(-c3ccco3)nc3ccccc23)C1 (stereo not given) | 38.3% (active)
11 | COc1cc(C)ccc1OCC(=O)OCC(=O)c1ccc[nH]1 | -0.43% (inactive)
12 | COc1ccc(-n2c(SCC(=O)Nc3ccc4c(c3)OCCO4)nnc2-c2ccc(Cl)cc2)cc1 | -0.65% (inactive)
13 | COc1ccc(Cn2cc(CN3[C@@H](CC(C)C)COc4cc(Br)ccc4S3(=O)=O)nn2)cc1 | 0.02% (inactive)
14 | CCC(c1ccc(NC(=O)OC(C)(C)C)cc1)c1cc(OC)cc(OC)c1 (stereo not given) | 1.16% (inactive)
15 | CN(CCc1ccccn1)C1CCCN(S(=O)(=O)c2ccccc2Cl)C1 (stereo not given) | 0% (inactive)
16 | CCc1c(C)c2ccc(OC3CCCCC3=O)cc2oc1=O (stereo not given) | 1.85% (inactive)
17 | Cc1ccc(NS(=O)(=O)c2ccc3c(c2)NC(=O)CO3)cc1 | -0.54% (inactive)
18 | CN(C)c1cc(-c2ccc(F)cc2)oc(=O)c1Cl | -0.37% (inactive)
19 | COC(=O)c1ccccc1Oc1c(F)c(F)nc(N2CCOCC2)c1F | 0.34% (inactive)
20 | COc1cccc2cc(C(=O)N3CCN(C(=O)c4ccccc4)CC3)c(=O)oc12 | -0.14% (inactive)
21 | Cc1ccc(S(=O)(=O)c2cc3c(=O)n4cccc(C)c4nc3n(CCc3ccccc3)c2=N)cc1C | 0.37% (inactive)
22 | CC(=O)N1CCN(C(=O)c2cc(-c3ccc(C)o3)nc3ccccc23)CC1 | 35.2% (active)

Row | SMILES | activation
23 | COc1cccc(NC(=O)CN(C)C(=O)/C=C/c2cc(OC)ccc2OC)c1 | 58% (active)
24 | CCOC(=O)C1=C(CC)OC(N)=C(C#N)C1c1ccc(F)cc1F (stereo not given) | -0.17% (inactive)
25 | COc1cccc(NC(=O)CN(C)C(=O)Cc2ccc(Cl)cc2Cl)c1 | -0.14% (inactive)
26 | COc1ccccc1C(=O)Nc1cccc(C(=O)N2CCOCC2)c1 | 0.2% (inactive)
27 | CCN(CC)CCCC(C)n1c2nc(=O)[nH]c(=O)c-2nc2cc(Cl)ccc21 (stereo not given) | 75.5% (active)
28 | CC(=O)c1cc(-c2ccc3ccccc3c2)c(=O)n2c1CCC2 | 0.82% (inactive)
29 | COc1cccc2oc(CCc3ccccc3)cc(=O)c12 | 2.15% (inactive)
30 | COCc1cc(=O)[nH]c2cc(NC(=O)C(F)(F)F)c(C)cc12 | 466% (active)
31 | CCOC(=O)CN1C(=O)C(O)(CC(=O)c2ccccn2)c2ccccc21 (stereo not given) | 0.64% (inactive)
32 | CCc1ccc(-c2cc(C(=O)NCc3ccco3)c3ccccc3n2)s1 | 41.4% (active)
33 | Cc1c(CC(=O)NCC(=O)NCC(=O)O)c(=O)oc2cc3oc4c(c3cc12)CCCC4 | -11.5% (inactive)
34 | COc1ccc(S(=O)(=O)N/N=C\c2ccc(OC)c(COc3ccc(C)cc3[N+](=O)[O-])c2)cc1 | 0.18% (inactive)
35 | C/C(=N\NC(=O)CNc1cccc2ccccc12)c1ccc(Br)s1 | 2.95% (inactive)
36 | CCOCCCNC(=S)Nc1ccc2nc(N3CCN(CC)CC3)cc(C)c2c1 | 2.27% (inactive)
37 | COc1ccc(C(=O)/C=C/c2ccc(-c3ccccc3)cc2)cc1CSCC(=O)O | -2.22% (inactive)
38 | CCOC(=O)c1cccc(NC(=O)CN(C)S(=O)(=O)c2ccc(-c3cocn3)s2)c1 | -0.02% (inactive)
39 | CC[C@@H](CCC(=O)N(c1ccccc1)c1ccccc1)C1CC1 | 0.23% (inactive)
40 | CC(CCN1CCC(C(O)(c2ccccc2)c2ccccc2)CC1)Oc1ccc(Cl)cc1 (stereo not given) | -0.05% (inactive)
41 | CN(C(=O)c1cc2c(=O)n3ccccc3nc2s1)C1CCCCC1 | 25.8% (active)
42 | COc1ccc(C(=O)N2CCCN(C)CC2)c(OC)c1 | -0.04% (inactive)
43 | Cc1ccc(CCn2c3c(c4ccccc42)CN(C)CC3)cn1 | -0.24% (inactive)
44 | CCCSc1ncccc1C(=O)O | 0.67% (inactive)

Row | SMILES | activation
45 | Clc1ccc(-n2c(COc3ccccc3)nnc2SCc2nc3ccccc3[nH]2)cc1 | 0.33% (inactive)
46 | CN(CC1CCCO1)S(=O)(=O)c1ccc(C(=O)Nc2ccc(F)cc2)cc1 (stereo not given) | -0.36% (inactive)
47 | COC(=O)[C@]12C[C@H](CC(=O)NCc3ccccc3)C(=O)N(CCc3ccc(OC)c(OC)c3)C1=C[C@H](C(C)(C)C)O[C@@H]2C | 0.13% (inactive)
48 | CC1CC(C)CN(S(=O)(=O)c2cccc(C(=O)N3C(=O)c4cccc(N)c4C3=O)c2)C1 (stereo not given) | 20.5% (active)
49 | COc1cc(C(=O)NC(=S)NCc2ccco2)cc(OC)c1OC | 0.52% (inactive)
50 | CCOC(=O)[C@@]12CCC3=C1N(CCC3)C(=O)[C@H](CC(=O)N1CCN(C(=O)c3ccco3)CC1)C2 | 0.06% (inactive)
51 | CCOC(=O)c1c(NC(=S)SC)sc(C(=O)N2CCc3ccccc3C2)c1C | 0.73% (inactive)
52 | COc1ccc(S[C@]2(C(=O)N(C)C)CC(=O)N(c3ccc(OC)cc3)[C@@H]2c2ccc(OC)cc2)cc1 | 0.22% (inactive)
53 | COC(=O)[C@H](C(C)C)N1CCc2nnn(Cc3ccc(C)cc3)c2-c2ccccc2S1(=O)=O | -0.1% (inactive)
54 | COc1cc(/C=N/N=C(\N)c2nonc2N)cc(OC)c1OC | 0.13% (inactive)
55 | Cc1cc(=O)[nH]c(SCC(=O)Nc2ccc(Cl)cc2C)n1 | -0.02% (inactive)
56 | COc1ccnc(C(=O)N2CCC(Oc3cccnc3)CC2)c1 | 0.48% (inactive)
57 | COc1cccc(-c2ccc3c(c2)S(=O)(=O)c2cccc(C(=O)O)c2C3=O)c1OC | -0.11% (inactive)
58 | COC(=O)C1=CN(C)C=C(C(=O)OC)C1c1ccc(Cl)cc1Cl | 0.08% (inactive)
59 | COc1cc(/C=N\NC(=O)c2nonc2N)c(OC)cc1Br | 163% (active)
60 | Cc1ccccc1SCC(=O)OCC(=O)N1CC(=O)Nc2ccccc21 | 0.52% (inactive)
61 | CCN1CCN(C(=O)Cn2nc(C)n3c(cc4c(OC)cccc43)c2=O)CC1 | 21% (active)
62 | COC(=O)[C@]12C[C@H](CC(=O)NCc3cccc4ccccc34)C(=O)N(CCc3ccc(OC)c(OC)c3)C1=C[C@H](C1CCCC1)O[C@@H]2C | 0.51% (inactive)
63 | COc1ccc(-n2c(COc3ccc(C)cc3)nnc2SCC(=O)Nc2ccc(Oc3ccccc3)cc2)cc1 | -0.88% (inactive)
64 | CC(C)[C@H](NC(=O)Nc1ccc(S(N)(=O)=O)cc1)C(=O)O | -0.23% (inactive)
65 | CCCc1cc(=O)oc2c(C)c(OCC(=O)Nc3ccccn3)ccc12 | -0.69% (inactive)
66 | CCn1c(=N)c(S(=O)(=O)c2ccc(F)cc2)cc2c(=O)n3ccccc3nc21 | 3.21% (inactive)

Row | SMILES | activation
67 | O=C(NCCCN1CCCC1=O)c1ccc(S(=O)(=O)Nc2ccccc2)cc1 | -0.77% (inactive)
68 | COc1cccc(CNC(=O)CNS(=O)(=O)c2ccc3nc(C)sc3c2)c1OC | 0.09% (inactive)
69 | COc1ccc(N2CCN(CCNS(=O)(=O)c3ccc(C(C)(C)C)cc3)CC2)cc1 | 0.49% (inactive)
70 | C=C(C)C1CC23C(=O)C4(C(=O)c5ccccc5)C[C@@]5(C)CCC(CC2C1(C)C)(C4=O)C35OC (stereo not given in full) | -0.91% (inactive)
71 | Cc1cccn2c(=O)c3cc(C#N)c(=O)n(CCCN4CCOCC4)c3nc12 | 39.9% (active)
72 | COc1ccccc1CCNC(=O)C1CCN(c2nc(C)cc(C)n2)CC1 | -0.66% (inactive)
73 | COc1ccc(-n2c(SCC(=O)Nc3ccccc3-c3ccccc3)nnc2-c2cccnc2)cc1 | -0.23% (inactive)
74 | COc1ccc2c(c1)CCc1cn3ncc(C#N)c3nc1-2 | 47% (active)
75 | O=C(CSc1nnc(-c2ccccn2)n1-c1ccc(Cl)cc1)Nc1ccccc1-c1ccccc1 | 0.1% (inactive)
76 | COc1ccc2nc(-c3ccccn3)ccc2c1 | 20.9% (active)
77 | O=C(NCc1cccs1)C1CCCN(S(=O)(=O)c2ccc([N+](=O)[O-])cc2)C1 (stereo not given) | -0.47% (inactive)
78 | CCCN(CCC)C(=S)Nc1cc(C(=O)OC)ccc1C(=O)OC | 0.15% (inactive)
79 | O=C(NCc1ccco1)C1CCCN(S(=O)(=O)c2ccc(Cl)s2)C1 (stereo not given) | -0.13% (inactive)
80 | CCOC(=O)N1CCN(C(=O)C[C@H]2C[C@@]3(C(=O)OC)C(=C[C@H](C(C)(C)C)O[C@@H]3C)N(Cc3ccc(Cl)cc3Cl)C2=O)CC1 | 0.88% (inactive)
81 | CC(C)N1CCCCC(NC(=O)c2ccc3ccccc3c2)C1=O (stereo not given) | 0.11% (inactive)
82 | O=C(NC1CCC1)c1ccc(C#CC2CC2)cn1 | 0.73% (inactive)
83 | Cc1ccc(-c2nc(C3CCCN(S(=O)(=O)c4ccc(Br)s4)C3)no2)cc1 (stereo not given) | 0.38% (inactive)
84 | CCN(CC(=O)Nc1c(F)cccc1F)C(=O)c1ccc(-c2ccc(C(C)=O)cc2)o1 | 13.8% (active)
85 | CCn1c2ccccc2c2cc(NC(=O)CSc3nnc(-c4ccccc4)n3-c3ccc(C)cc3)ccc21 | -0.54% (inactive)
